Test results published in PubChem BioAssay (Tox21).
Results filed as inconclusive are left out. The source made the active and inactive calls. Unless noted, calls come from the whole dose curve; as a rule, active = well fitted curve in the direction sought with a large enough effect in the repeat runs; inconclusive = weak or mixed curves; inactive = no such curve, though single readings can be large; an effect the other way counts as inactive or inconclusive.

How the values were obtained:
[1] = qHTS assay to identify small molecule agonists of the androgen receptor (AR) signaling pathway in the presence of an antagonist - cell viability counter screen (AID 1259379); note: nearly all actives have a fitted effect of over 25% in size; note: potency is the fitted concentration of half-maximal effect;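 for activity change, negative = cytotoxicity: MDA-kb2 human breast cancer cells carrying an MMTV luciferase reporter; series mostly up to about 92 µM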
How it was run: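 A CellTiter-Fluor read-out measured viability of MDA-kb2 reporter cells (MMTV promoter with AR and GR response elements). Treatment: nilutamide 3.0uM final with compounds at 15 concentrations, 16 hr, 37C, 0% CO2.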

[2] = qHTS assay to identify small molecule agonists of the estrogen receptor beta (ER-beta) signaling pathway - cell viability counter screen (AID 1259380); note: nearly all actives have a fitted effect of over 30% in size
How it was run: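 Cells used were ER-beta-UAS-bla HEK293T in medium with 2% charcoal-stripped FBS. They were treated for 16 hr at 37C. Viability came from CellTiter-Glo luminescence.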

[3] = qHTS assay to identify small molecule antagonists of the estrogen receptor beta (ER-beta) signaling pathway - cell viability counter screen (AID 1259382); note: series mostly up to about 92 µM; nearly all actives have a fitted effect of over 55% in size
How it was run: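 Agonist-stimulated (1nM E2) ER-beta-UAS-bla HEK293T cells are incubated with library compounds for 16 hr at 37C. Cell viability is then assessed in the reporter-assay wells by adding CellTiter-Glo and reading luminescence after 30 min.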

[4] = target: Estrogen receptor (Homo sapiens) (UniProt P03372); assay: qHTS assay to identify small molecule agonists of the estrogen receptor alpha (ER-alpha) signaling pathway in the presence of an antagonist (AID 1259383; calls by dose curve; note: top concentration of the series differs between compounds; nearly all actives have a fitted effect of over 15% in size)
Chain of Estrogen receptor (Homo sapiens) (P03372 whole entry, looked up): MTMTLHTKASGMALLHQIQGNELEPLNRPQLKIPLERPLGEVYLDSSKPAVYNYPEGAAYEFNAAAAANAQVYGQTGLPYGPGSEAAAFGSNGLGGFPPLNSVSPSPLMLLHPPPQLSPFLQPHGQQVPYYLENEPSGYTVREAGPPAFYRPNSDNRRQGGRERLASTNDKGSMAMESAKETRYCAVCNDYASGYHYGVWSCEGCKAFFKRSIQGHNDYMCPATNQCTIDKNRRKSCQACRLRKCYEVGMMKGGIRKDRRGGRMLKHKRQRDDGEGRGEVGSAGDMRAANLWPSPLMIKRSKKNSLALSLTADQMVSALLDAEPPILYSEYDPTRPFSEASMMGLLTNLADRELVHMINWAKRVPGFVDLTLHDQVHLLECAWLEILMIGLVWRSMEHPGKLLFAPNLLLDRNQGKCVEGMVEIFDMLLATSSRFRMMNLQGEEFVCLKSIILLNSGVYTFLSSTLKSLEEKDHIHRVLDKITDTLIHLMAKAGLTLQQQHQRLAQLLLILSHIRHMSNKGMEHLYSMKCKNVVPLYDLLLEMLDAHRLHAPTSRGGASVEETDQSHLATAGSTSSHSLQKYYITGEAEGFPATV
How it was run: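 Using VM7Luc4E2 cells seeded 24hr before treatment, antagonist ICI-182,780 (10.0nM final) was added, followed by compounds at 15 concentrations. Plates incubated 22hr; ONE-Glo luminescence quantified reporter activity.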

[5] = qHTS assay to identify small molecule agonists or antagonists of the thyroid stimulating hormone receptor (TSHR) signaling pathway - wild type cell line counter screen (AID 1259384; calls by dose curve)
How it was run: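 Wild-type HEK293 cells were plated 18 h at 37 C/5% CO2, pin-dosed with compound plus Ro20-1724 medium, held 30 min at room temperature, then given cAMP-d2 and anti-cAMP-cryptate; fluorescence was read after 1 h. Fifteen concentrations, triplicate.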

[6] = target: Thyrotropin receptor (Homo sapiens) (UniProt P16473); assay: qHTS assay to identify small molecule antagonists of the thyroid stimulating hormone receptor (TSHR) signaling pathway (AID 1259385; calls by dose curve; note: nearly all actives have a fitted effect of over 20% in size)
Chain of Thyrotropin receptor (Homo sapiens) (P16473 whole entry, looked up): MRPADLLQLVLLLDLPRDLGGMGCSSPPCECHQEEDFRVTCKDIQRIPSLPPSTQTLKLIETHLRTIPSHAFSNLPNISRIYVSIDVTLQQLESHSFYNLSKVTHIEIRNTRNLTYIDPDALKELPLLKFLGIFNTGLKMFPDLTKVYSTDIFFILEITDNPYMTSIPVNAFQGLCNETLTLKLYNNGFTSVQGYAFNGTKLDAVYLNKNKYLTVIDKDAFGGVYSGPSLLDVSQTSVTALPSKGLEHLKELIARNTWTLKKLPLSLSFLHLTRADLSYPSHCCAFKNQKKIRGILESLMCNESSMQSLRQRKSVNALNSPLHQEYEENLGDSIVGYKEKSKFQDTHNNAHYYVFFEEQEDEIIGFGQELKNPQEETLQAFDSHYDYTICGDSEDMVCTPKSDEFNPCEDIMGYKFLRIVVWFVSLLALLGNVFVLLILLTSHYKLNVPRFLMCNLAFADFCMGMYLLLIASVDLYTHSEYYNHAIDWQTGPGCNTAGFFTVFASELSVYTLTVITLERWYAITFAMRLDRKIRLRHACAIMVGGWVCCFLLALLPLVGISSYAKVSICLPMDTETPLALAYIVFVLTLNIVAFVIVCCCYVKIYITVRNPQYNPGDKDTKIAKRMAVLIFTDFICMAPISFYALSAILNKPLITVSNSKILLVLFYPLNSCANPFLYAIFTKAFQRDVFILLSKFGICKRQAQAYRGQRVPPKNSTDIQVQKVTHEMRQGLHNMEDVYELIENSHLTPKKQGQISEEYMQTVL
How it was run: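 TSHR-HEK293 cells were plated and held 18 h at 37C/5% CO2, then given compound plus Ro20-1724 and stimulated with TSH at 1.5 ng/mL final. After 30 min at room temperature, cAMP was detected with cAMP-d2/anti-cAMP-cryptate (1 h) by fluorescence.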

[7] = qHTS assay to identify small molecule agonists of the estrogen receptor alpha (ER-alpha) signaling pathway in the presence of an antagonist - cell viability counter screen (AID 1259386);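 note: cells exposed to compounds for 22 h at 37 °C before the viability read; nearly all actives have a fitted effect of over 30% in size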; note: potency is the fitted concentration of half-maximal effect; for activity change, negative = cytotoxicity: series mostly up to about 92 µM
How it was run: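 ICI-182,780 at 10.0nM final accompanies the compound titration (15 concentrations, 22hr, 37C) on VM7Luc4E2 cells. The CellTiter-Fluor fluorescence readout runs in the same wells as the luciferase assay.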

[8] = target: Progesterone receptor (Homo sapiens) (UniProt P06401); assay: qHTS assay to identify small molecule agonists of the progesterone receptor (PR) signaling pathway (AID 1346784; calls by dose curve; note: nearly all actives have a fitted effect of over 30% in size; note: potency is the fitted concentration of half-maximal effect)
Chain of Progesterone receptor (Homo sapiens) (P06401 whole entry, looked up): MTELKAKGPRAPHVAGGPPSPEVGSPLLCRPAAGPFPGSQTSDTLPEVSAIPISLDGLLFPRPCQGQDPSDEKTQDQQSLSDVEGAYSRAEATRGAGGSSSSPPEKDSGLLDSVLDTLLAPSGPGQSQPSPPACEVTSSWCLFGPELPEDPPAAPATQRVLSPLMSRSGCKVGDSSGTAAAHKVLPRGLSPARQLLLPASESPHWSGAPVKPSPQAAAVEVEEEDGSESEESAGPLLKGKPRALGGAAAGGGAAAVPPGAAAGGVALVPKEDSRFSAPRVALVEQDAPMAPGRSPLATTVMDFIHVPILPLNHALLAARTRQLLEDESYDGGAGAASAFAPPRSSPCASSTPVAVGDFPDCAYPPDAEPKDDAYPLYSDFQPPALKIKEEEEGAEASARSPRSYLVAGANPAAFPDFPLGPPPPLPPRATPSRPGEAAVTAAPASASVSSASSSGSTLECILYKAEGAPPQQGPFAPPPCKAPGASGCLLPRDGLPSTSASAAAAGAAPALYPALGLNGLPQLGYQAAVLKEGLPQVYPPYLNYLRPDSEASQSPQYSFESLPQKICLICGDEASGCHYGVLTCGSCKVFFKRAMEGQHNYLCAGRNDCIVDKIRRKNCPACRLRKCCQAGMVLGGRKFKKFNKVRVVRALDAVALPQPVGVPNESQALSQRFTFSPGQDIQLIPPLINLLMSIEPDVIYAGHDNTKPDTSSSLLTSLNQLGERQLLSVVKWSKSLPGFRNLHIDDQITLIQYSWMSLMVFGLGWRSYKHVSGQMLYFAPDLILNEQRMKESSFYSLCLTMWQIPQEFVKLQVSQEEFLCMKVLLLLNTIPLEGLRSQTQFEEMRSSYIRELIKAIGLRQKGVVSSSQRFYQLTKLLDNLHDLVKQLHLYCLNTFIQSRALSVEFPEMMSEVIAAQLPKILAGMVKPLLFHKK
How it was run: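 HEK 293T PR-UAS-bla reporter cells, 2% charcoal-stripped FBS; 6 hr settle at 37C/5% CO2, compound (DMSO) 16 hr, LiveBLAzer B/G FRET substrate 2 hr RT, fluorescence intensity read.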

[9] = target: Progesterone receptor (Homo sapiens) (UniProt P06401); assay: qHTS assay to identify small molecule antagonists of the progesterone receptor (PR) signaling pathway (AID 1346795; active = well fitted inhibition curve with a large enough effect in the signal ratio in the repeat runs, not every such curve was filed as active; the % refers to the signal ratio)
How it was run: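 Beta-lactamase reporter, HEK293T PR-UAS-bla line; 2% charcoal-stripped FBS; 6 hr pre-incubation, 37C/5% CO2. Compound + R5020 1 nM final, 16 hr. LiveBLAzer B/G FRET substrate, 2 hr RT; fluorescence intensity read.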

[10] = qHTS assay to identify small molecule antagonists of the progesterone receptor (PR) signaling pathway - cell viability counter screen (AID 1346798); note: series mostly up to about 92 µM; nearly all actives have a fitted effect of over 50% in size
How it was run: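 Luminescence readout (CellTiter-Glo, 30 min, RT) of viability in PR-UAS-bla HEK293T cells exposed to compound and R5020 agonist for 16 hr at 37C, 5% CO2; run in the same wells as the beta-lactamase reporter read.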

[11] = qHTS assay to identify small molecule agonists of the progesterone receptor (PR) signaling pathway - cell viability counter screen (AID 1346799; calls by dose curve; note: nearly all actives have a fitted effect of over 45% in size)
How it was run: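 HEK293T PR-UAS-bla, 3,000 cells/well, 2% charcoal-stripped FBS; 6 h settle, compound 16 h at 37C/5% CO2; LiveBLAzer 2 h RT, then CellTiter-Glo 30 min RT, luminescence read.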

[12] = qHTS assay to identify small molecule antagonists of the TGF-beta/Smad signaling pathway - cell viability counter screen (AID 1346824); note: nearly all actives have a fitted effect of over 50% in size
How it was run: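 SBE-bla HEK 293T cells were plated overnight at 37 C, then given compounds in DMSO plus TGF-beta1 (added as 0.25 ng/mL solution) for 5 hr. After the bla read, CellTiter-Glo was added to the same wells and luminescence read after 30 min at room temperature.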

[13] = qHTS assay to identify small molecule agonists of the TGF-beta/Smad signaling pathway - cell viability counter screen (AID 1346829); note: top concentration of the series differs between compounds; nearly all actives have a fitted effect of over 45% in size
How it was run: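 CellTiter-Glo luminescence readout; SBE-bla HEK 293T cells, overnight plating, compound 5 hr at 37 C/5% CO2, then bla substrate 2 hr RT, then CellTiter-Glo 30 min RT.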

[14] = qHTS assay to identify small molecule agonists of the TGF-beta/Smad signaling pathway (AID 1346859; active = well fitted activation curve with a large enough effect in the signal ratio in the repeat runs, not every such curve was filed as active; the % refers to the signal ratio; note: series mostly up to about 77 µM)
How it was run: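 Read-out: fluorescence at 460 and 530 nm (405 nm excitation) after a 2 hr room-temperature incubation with beta-lactamase FRET substrate. SBE-bla HEK 293T cells had been treated with test compounds for 5 hr at 37 C.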

[15] = target: Thyrotropin-releasing hormone receptor (Homo sapiens) (UniProt P34981); assay: qHTS assay to identify small molecule antagonists of the thyrotropin-releasing hormone receptor (TRHR) signaling pathway (AID 1346877; active = well fitted inhibition curve with a large enough effect in the repeat runs, not every such curve was filed as active; note: series mostly up to about 51 µM)
Chain of Thyrotropin-releasing hormone receptor (Homo sapiens) (P34981 whole entry, looked up): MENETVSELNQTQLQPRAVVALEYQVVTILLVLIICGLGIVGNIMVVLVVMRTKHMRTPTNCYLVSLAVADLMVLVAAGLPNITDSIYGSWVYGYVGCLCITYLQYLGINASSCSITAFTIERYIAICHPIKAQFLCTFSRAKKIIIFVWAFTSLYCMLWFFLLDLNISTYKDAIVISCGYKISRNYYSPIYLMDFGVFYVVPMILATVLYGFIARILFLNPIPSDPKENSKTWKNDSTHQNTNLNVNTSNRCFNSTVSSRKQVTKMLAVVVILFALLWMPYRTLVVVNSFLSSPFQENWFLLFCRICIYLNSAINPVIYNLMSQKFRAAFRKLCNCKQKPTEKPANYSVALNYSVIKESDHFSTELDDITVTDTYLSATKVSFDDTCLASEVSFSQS
How it was run: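 Screening used HEK293 cells engineered with TRHR, with a brief 5 min room-temperature compound exposure preceding addition of TRH to 1 nM. The read-out was kinetic calcium-dye fluorescence, concentration-response from 15 doses in triplicate.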

[16] = target: Thyrotropin-releasing hormone receptor (Homo sapiens) (UniProt P34981); assay: qHTS assay to identify small molecule agonists of the thyrotropin-releasing hormone receptor (TRHR) signaling pathway (AID 1346891; calls by dose curve;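 note: HEK293 cells expressing TRHR with calcium dye readout; series mostly up to about 58 µM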)
How it was run: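 HEK293/TRHR cells, 1500 per well, 18 h 37 °C; Ca dye 2 h 37 °C; pin-tool compound addition (agonist mode); kinetic fluorescence 3 min, 1 s reads; 15 concentrations, triplicate.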

[17] = target: Estrogen receptor beta (Homo sapiens) (UniProt Q92731); assay: qHTS assay to identify small molecule agonists of the estrogen receptor beta (ER-beta) signaling pathway (AID 1259377; active = well fitted activation curve with a large enough effect in the signal ratio in the repeat runs, not every such curve was filed as active; the % refers to the signal ratio)
Chain of Estrogen receptor beta (Homo sapiens) (Q92731 whole entry, looked up): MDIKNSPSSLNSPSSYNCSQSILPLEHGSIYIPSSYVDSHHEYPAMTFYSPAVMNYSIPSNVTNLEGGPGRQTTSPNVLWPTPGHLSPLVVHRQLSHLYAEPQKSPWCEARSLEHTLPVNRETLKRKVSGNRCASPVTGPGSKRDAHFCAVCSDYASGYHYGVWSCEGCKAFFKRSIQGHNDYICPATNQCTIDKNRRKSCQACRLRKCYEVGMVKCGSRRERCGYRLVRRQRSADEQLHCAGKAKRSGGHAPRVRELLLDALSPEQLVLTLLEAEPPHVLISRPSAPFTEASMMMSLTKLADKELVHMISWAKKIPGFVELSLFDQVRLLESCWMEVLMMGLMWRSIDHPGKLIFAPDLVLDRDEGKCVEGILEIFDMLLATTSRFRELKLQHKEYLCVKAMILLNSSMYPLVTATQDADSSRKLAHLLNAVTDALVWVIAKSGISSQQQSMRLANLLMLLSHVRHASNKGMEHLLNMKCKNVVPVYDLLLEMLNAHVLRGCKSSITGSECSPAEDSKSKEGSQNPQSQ
How it was run: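 Beta-lactamase reporter readout: fluorescence of LiveBLAzer B/G FRET substrate after 2 h at room temperature, following 16 h compound treatment of ER-beta-UAS-bla HEK293T cells at 37C in 2% charcoal-stripped FBS medium.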

[18] = target: Androgen receptor (Homo sapiens) (UniProt P10275); assay: qHTS assay to identify small molecule agonists of the androgen receptor (AR) signaling pathway in the presence of an antagonist (AID 1259381; calls by dose curve; note: nearly all actives have a fitted effect of over 15% in size)
Chain of Androgen receptor (Homo sapiens) (P10275 whole entry, looked up): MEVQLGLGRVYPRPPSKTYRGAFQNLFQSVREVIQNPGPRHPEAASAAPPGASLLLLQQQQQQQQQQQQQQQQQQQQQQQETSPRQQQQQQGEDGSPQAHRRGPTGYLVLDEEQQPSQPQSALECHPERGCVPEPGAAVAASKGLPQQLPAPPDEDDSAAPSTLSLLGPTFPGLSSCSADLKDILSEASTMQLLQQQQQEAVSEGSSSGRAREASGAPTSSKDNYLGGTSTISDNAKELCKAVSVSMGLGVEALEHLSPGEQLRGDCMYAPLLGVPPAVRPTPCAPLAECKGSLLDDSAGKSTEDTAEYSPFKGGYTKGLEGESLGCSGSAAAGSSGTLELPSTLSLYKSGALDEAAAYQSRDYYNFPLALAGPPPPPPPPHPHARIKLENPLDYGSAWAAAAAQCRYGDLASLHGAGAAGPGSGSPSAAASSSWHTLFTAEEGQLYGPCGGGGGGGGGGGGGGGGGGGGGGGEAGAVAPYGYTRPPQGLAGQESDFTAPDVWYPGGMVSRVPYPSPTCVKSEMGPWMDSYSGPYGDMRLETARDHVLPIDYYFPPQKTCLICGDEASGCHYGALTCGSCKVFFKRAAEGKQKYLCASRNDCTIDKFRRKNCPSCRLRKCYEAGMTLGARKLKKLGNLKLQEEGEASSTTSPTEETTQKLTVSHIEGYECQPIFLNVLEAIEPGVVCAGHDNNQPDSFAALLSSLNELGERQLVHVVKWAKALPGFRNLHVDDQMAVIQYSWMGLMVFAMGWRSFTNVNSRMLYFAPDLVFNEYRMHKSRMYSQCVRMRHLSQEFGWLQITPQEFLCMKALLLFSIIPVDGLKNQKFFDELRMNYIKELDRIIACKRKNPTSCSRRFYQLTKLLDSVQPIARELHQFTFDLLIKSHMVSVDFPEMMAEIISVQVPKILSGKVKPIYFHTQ
How it was run: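 Using human MDA-kb2 cells with an MMTV promoter–luciferase construct (AR and GR response elements), agonist activity is scored under 3.0uM nilutamide (final) co-treatment; 16hr incubation, 37C, luminescence readout via ONE-Glo.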
% is set by controls: 0 for no effect and ±100 for the full control effect.

CCCCOC(=O)CCC(C)=O
inactive: Potency [1] | Potency [2] | outcome [3] | outcome [4] | outcome [5] | outcome [6] | Potency [7] | Potency [8] | Potency [9] | Potency [10] | Potency [11] | outcome [12] | outcome [13] | outcome [14] | outcome [15] | Potency [16]

CC1=NN(c2cc(S(=O)(=O)O)ccc2Cl)C(=O)C1N=Nc1ccccc1 (centres undefined)
inactive: Potency [17] | Potency [2] | outcome [3] | outcome [4] | outcome [5] | outcome [6] | Potency [8] | Potency [9] | Potency [10] | Potency [11] | outcome [12] | outcome [13] | outcome [14] | outcome [15] | Potency [16]
active: Potency [1] 27.3 µM | Potency [7] 27.3 µM

CCCc1nn(C)c2c(=O)[nH]c(-c3cc(S(=O)(=O)N4CCN(C)CC4)ccc3OCC)nc12
inactive: Potency [1] | outcome [3] | outcome [5] | outcome [6] | Potency [7] | Potency [9] | Potency [10] | Potency [11] | outcome [12] | outcome [13] | outcome [14] | outcome [15] | Potency [16]
active: Potency [8] 13.3 µM

CCCCCCCC1CCCC1=O (centres undefined)
inactive: Potency [17] | Potency [1] | Potency [2] | Potency [18] | outcome [3] | outcome [4] | outcome [5] | outcome [6] | Potency [7] | Potency [8] | Potency [9] | Potency [10] | Potency [11] | outcome [12] | outcome [14]

COc1ccnc(CS(=O)c2nc3cc(OC(F)F)ccc3[nH]2)c1OC (centres undefined)
inactive: Potency [1] | outcome [3] | outcome [4] | outcome [5] | outcome [6] | Potency [7] | Potency [8] | Potency [9] | Potency [10] | Potency [11] | outcome [12] | outcome [13] | outcome [14]

c1ccc(CCc2ccccc2)cc1
inactive: Potency [17] | outcome [3] | outcome [5] | outcome [6] | Potency [7] | Potency [8] | Potency [9] | Potency [10] | Potency [11] | outcome [12] | outcome [13] | outcome [14] | outcome [15] | Potency [16]

Cc1cc(C)c(N=Nc2c(O)c(S(=O)(=O)O)cc3cc(S(=O)(=O)O)ccc23)cc1C
inactive: activity change, negative = cytotoxicity [1] -11.3% [at 8.39 µM] | activity change, negative = cytotoxicity [2] -5.12% [at 8.39 µM] | activity change, negative = cytotoxicity [3] 8.89% [at 8.39 µM] | activation [4] -2.23% [at 8.39 µM] | cAMP activity change [5] 2.77% [at 8.39 µM] | activity change, negative = inhibition [6] -1.06% [at 8.39 µM] | activity change, negative = inhibition [9] 2.15% [at 8.39 µM] | activity change, negative = cytotoxicity [10] 1.98% [at 8.39 µM] | activity change, negative = cytotoxicity [11] 0% [at 8.39 µM] | viability change, negative = cytotoxic [12] -0.1% [at 6.97 µM] | activity change, negative = cytotoxicity [13] -4.86% [at 6.97 µM] | activation [14] 0.0984% [at 6.97 µM]

OCCc1ccccn1
inactive: Potency [17] | Potency [1] | outcome [3] | Potency [7] | Potency [8] | Potency [9] | Potency [10] | Potency [11] | outcome [12] | outcome [13] | outcome [14] | outcome [15] | Potency [16]
